An excerpt weighted towards active compounds, which were near 19% of everything screened.
ELG1 repair inh: qHTS screen for small molecules that inhibit ELG1-dependent DNA repair in human embryonic kidney (HEK293T) cells expressing luciferase-tagged ELG1. HEK293T ELG1-luciferase reporter, luminescence, 16 h; DNA damage induced by 5-fluorouridine. Potency, µM (titrated, usually from 46.1 µM), for the others: at the top dose activity change, negative = inhibition, actives largely listed as inhibitors. hit rate 2.3% among 330,000. AID 504467, 2011; also: potency is read from the fitted curve at half-maximal effect; nearly all actives have a fitted effect of over 55% in size
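5-Fluorouridine DNA damage + compound/DMSO, 2,000 cells/well, 16 h, 37 °C/5% CO2. ONE-Glo, 30 min RT, luminescence. Readout = decrease in reporter signal.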
HT1080NT lethal: qHTS for induction of synthetic lethality in tumor cells producing 2HG: qHTS for the HT-1080-NT fibrosarcoma cell line. hit rate 1.6% among 360,000. HT-1080-NT fibrosarcoma viability, CellTiter-Glo ATP luminescence, 48 h. Potency, µM (top dose mostly 46.1 µM), without a hit: at the highest dose activity, negative = less viability, hits mostly cytotoxic;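 also: NT is the 2HG producing partner of a matched IDH1 knockdown line; potency is read from the fitted curve at half-maximal effect; 0% = DMSO-treated cells and -100% = media-only wells without cells; nearly all actives have a fitted effect of over 55% in size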
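HT-1080-NT fibrosarcoma cells (2HG-overproducing), 750 cells/well in RPMI with 5% FBS, dosed after 2 h and incubated 48 h at 37C. CellTiter-Glo luminescence normalized to DMSO and no-cell wells; concentration-response curves fitted and classed.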
TDP1 cell CPT: qHTS for Inhibitors of human tyrosyl-DNA phosphodiesterase 1 (TDP1): qHTS in cells in presence of CPT. chicken DT40 Tdp1-/-;hTDP1 cells + 20 nM CPT, ATP luminescence, 48 h. Potency, µM (series often up to 46.2 µM), for inactives: at the top dose activity change, negative = growth inhibition, usual class: inhibitors. hit rate 12% among 420,000. AID 686979, 2013; also: potency is read from the fitted curve at half-maximal effect; nearly all actives have a fitted effect of over 55% in size
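Chicken DT40 Tdp1-/- cells stably complemented with human TDP1 were seeded at 400 cells/well in medium containing 20 nM camptothecin, exposed to pin-transferred compounds, and grown at 37 °C for at least 48 hr. Viability was read as ATP luminescence.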
TDP1 cell noCPT: qHTS for Inhibitors of human tyrosyl-DNA phosphodiesterase 1 (TDP1): qHTS in cells in absence of CPT. Potency, µM (highest dose often 46.2 µM), without a hit: top-dose activity change, negative = growth inhibition, usual class: inhibitors. DT40 Tdp1-/- hTDP1 cells, no CPT, ATP luminescence, 48 h. hit rate 15% among 420,000; also: potency is read from the fitted curve at half-maximal effect; nearly all actives have a fitted effect of over 55% in size
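Chicken DT40 Tdp1-/- cells complemented with human TDP1, screened without camptothecin (DMSO vehicle only), 400 cells/well. Compounds pin-transferred, cells incubated at 37 °C for at least 48 hr. Growth read as ATP-dependent luminescence (CellTiter-Glo, 30 min at RT).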
HT1080 IDH1KD tx: qHTS for induction of synthetic lethality in tumor cells producing 2HG: qHTS for the HT-1080-IDH1KD cell line; HT-1080 IDH1 knockdown viability, ATP luminescence, 48 h; Potency, µM (series often up to 46.1 µM), inactives show at the top dose activity, negative = toxicity, most hits filed as cytotoxic; hit rate 2% among 360,000; AID 686971, 2013;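 also: potency is read from the fitted curve at half-maximal effect; 0% = DMSO wells and -100% = cell-free medium wells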
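CellTiter-Glo luminescence after 48 h compound exposure at 37 degrees C of IDH1-knockdown HT-1080 cells in 5% FBS RPMI. %Activity scaled between DMSO wells and cell-free media wells, with curves fitted and assigned curve classes.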
IL-1B inflam inh: qHTS for Inhibitors of Inflammasome Signaling: IL-1-beta AlphaLISA Primary Screen; activity change, % at 57.5 µM; THP-1 LPS/ATP IL-1B secretion, AlphaLISA, 16 h; hits give low values; hit rate 4.7% among 360,000; in the data active = activity change below about -50%; inconclusive = mostly about -30% to -49%
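THP-1 cells pretreated 1 hr with compounds (up to 57.5 uM final), then stimulated with LPS (250 ng/mL final) plus ATP (1.25 mM final); secreted IL-1B measured by AlphaLISA after 16 hr, decreased signal indicating inhibition.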
* marks the source's active call; other numbers are inactive results; ? = inconclusive; · = no result given; ! = a repeat was not active; [ ] = remark or other dose. Unless noted, calls follow the shape of the dose curve; as a rule, active = well fitted curve in the direction sought with a large enough effect; inconclusive = small, poorly fitted or top-dose-only effect, or another doubt; inactive = no such curve, though single readings can be large; an effect the other way counts as inactive or inconclusive. Unless noted, % is scaled to controls: 0 for no effect and ±100 for the full control effect.

SMILES	ELG1 repair inh	HT1080NT lethal	TDP1 cell CPT	TDP1 cell noCPT	HT1080 IDH1KD tx	IL-1B inflam inh
COc1cccc(C(C(=O)NCc2ccco2)N(C(=O)Cn2nnc3ccccc32)C2CC2)c1OC (stereo not given)	-4%	11%	18µM*	13µM*	13%	7
O=C(NC1CCN(Cc2ccc3ccccc3c2)CC1)c1ccccc1	-16%	-4%	18µM*	18µM*	6%	-16
O=C(NCc1nnc2n1CCN(Cc1ccc(C(F)(F)F)cc1)CC2)c1cccc(F)c1	·	·	18%[9.04 µM]	?	·	·
COc1cccc(C(O)c2nc(-c3cnn(C)c3)cs2)c1 (stereo not given)	·	5%	?	?	0%	42
CCc1ccc(-c2nc(CSCC(=O)NCc3ccco3)c(C)o2)cc1	?	?	?	?	-20%	-7
COc1ccnc(CS(=O)c2nc3cc(C(O)(F)F)ccc3[nH]2)c1OC (stereo not given)	?	12%	0%	?	20%	23
COc1cccc(OCC(=O)NC2CCS(=O)(=O)C2)c1 (stereo not given)	-1%	-6%	-18%	-2%	0%	6
Cc1cc(S(=O)(=O)N2CCCC(N(C)CCc3ccccn3)C2)c(C)cc1Cl (stereo not given)	?	-12%	21µM*	21µM*	-5%	?
C[C@H]1NC(=O)[C@]2(C)[C@@H](c3ccccc3)[C@H]3COc4ccccc4[C@@H]3N2C1=O	·	14%	0%	-14%	6%	0
CC(CC(O)C1OC1(C)C)C1CCC2(C)C3=CCC4C(C)(C)C(=O)CCC4(C)C3CC[C@@]12C (stereo not given in full)	·	·	5.2µM*	7.3µM*	·	·
CCNC(=O)c1cc2c(c(-c3cccc(-c4ccccc4F)c3)n1)[C@@H](CCO)N(C(=O)CC)C2	·	-6%	?	?	-8%	-11
COc1ccc(C(CNc2ccc(S(=O)(=O)N3CCCC3)cc2[N+](=O)[O-])N2CCCC2)cc1 (stereo not given)	?	?	?	?	?	-29
COc1ccc(C(=O)c2cn(Cc3ccccc3F)c3ccc(F)cc3c2=O)cc1	·	·	?	21µM*	·	·
CC1(C)N([O-])C2=C(CCCC2)[N+]1=O	3%	3%	3%	-1%	-8%	17
Cc1cccc(C(=O)Nc2nc3nc(-c4ccccc4)cc(=O)n3[nH]2)c1	·	·	-5%	6%	·	·
CSc1ncnc2c1ncn2CCCN1CCN(Cc2c(C)cc(C)cc2C)CC1	·	-16%	?	?	-14%	6
COc1cccc(NC(=O)c2sc3nc(C)c(C(=O)Nc4ccc(Cl)cc4)c(-c4ccc(Br)cc4)c3c2N)c1	·	·	?	7.3µM*	·	·
CCOc1ccc(-c2cc(N3C(=O)Nc4ccccc4N3O)n[nH]2)cc1	7%	16µM*	12%	-13%	21µM*	0
COC(C[C@@H]1O[C@@H]1[C@@H](O)COCc1ccccc1)OC	13%	-1%	-22%	-6%	-1%	10
COc1cccc(/C=N/NC(=O)CNC(=O)c2cccs2)c1O	?	?	5.8µM*	9.2µM*	?	112
Cc1cccc(C(=O)Nc2nc(-c3ccc(Br)cc3)ns2)c1	·	·	-29%	?	·	·
Cc1nc(-c2coc3cc(C)c(N=O)c(O)c3/c2=N\N)cs1	7%	1%	5%	2%	-4%	11
COc1ccc2[nH]c(C)c(C(=O)CNc3nccs3)c2c1	·	·	7.9µM*	10µM*	·	·
CCCCN(C)C(=O)Cn1ncc2c3ccccc3n(CCC)c2c1=O	8%	-1%	?	?	-2%	-18
COc1ccc(NC(=O)C2(C)CCN2C(=O)c2ccc(C(C)(C)C)cc2)cc1OC (stereo not given)	·	2%	13µM*	10µM*	?	7
SMILES	ELG1 repair inh	HT1080NT lethal	TDP1 cell CPT	TDP1 cell noCPT	HT1080 IDH1KD tx	IL-1B inflam inh
Nc1ccc(Cl)c(S(=O)(=O)Nc2ccc(Cl)cc2)c1	0%	0%	?	-21%	-14%	-7
C=C1C[C@@H]2C[C@@H]2CN(S(=O)(=O)c2ccc(C)cc2)[C@@H]1c1ccco1	·	7%	?	?	2%	44
CC(/C=N/NC(=O)Cc1cccs1)=C\c1ccccc1	?	22%	?	-19%	16%	-3
S=C(N=Nc1ccccc1)NNc1ccccc1	?	6%	3.7µM*	?	-9%	-7
COc1ccc(Cc2nnc(SCC(=O)Nc3ccc(N4CCOCC4)cc3)o2)cc1	-8%	9%	-14%	-9%	3%	-5
CCc1cc(=O)oc2cc(C)cc(OCC(=O)N3CCC(C(=O)NC(C)C)(c4ccccc4)CC3)c12	?	-27%	23µM*	21µM*	-16%	?
CCCCCn1c(Sc2nc3ccccc3s2)nc2c1c(=O)[nH]c(=O)n2C	21µM*	-24%	16µM*	?	-5%	-8
CCOC(=O)C1=C(CC)Nc2ccccc2N=C1NC(=O)c1ccc(S(=O)(=O)N(C)C)cc1	?	1%	7.3µM*	5.8µM*	?	-10
Cc1nn(CC(=O)NCCCN2CC(C)CC(C)C2)c(=O)c2cccn12 (stereo not given)	?	6%	-2%	31%	25%	7
O=c1c2ccccc2nc2n1C(CSCc1ccc(Cl)cc1)CS2 (stereo not given)	-20%	-15%	10µM*	16µM*	-18%	-12
Cc1ccc(S(=O)(=O)Nc2ccc3c(c2)nc2n3CCN(Cc3ccccc3)C2)cc1	?	-14%	16µM*	?	-22%	-69*
CC1(C)OC2CC3C4CC(F)C5=CC(=O)C=CC5(C)C4(F)C(O)CC3(C)C2(C(=O)CO)O1 (stereo not given)	?	?	-4%	1%	35%	-50*
O=C(OCC(=O)c1c[nH]c2ccccc12)c1cc(Br)ccc1O	?	-20%	10%	?	?	4
COCCNC(=O)C1CCCN(S(=O)(=O)c2ccc3c(c2)CC(C)N3C(=O)C2CC2)C1 (stereo not given)	-11%	3%	-26%	?	4%	-1
COc1ccc(CCNC(=O)C(C(=O)c2ccccc2)n2ccccc2=O)cc1OC (stereo not given)	14%	6%	-20%	5.8µM*	7%	-2
Cc1ccc(C2C(=O)c3ccccc3C2=O)cc1	24%	18%	3%	-12%	9%	7
COc1ccccc1-c1cc(C(=O)Nc2cccnc2)no1	?	0.32µM*	0.46µM*	0.46µM*	0.25µM*	43
